From PubChem
Only some compounds are listed: those with a hit (about 11% of all), similar ones and a draw of the others.
PI5P4Ka inh = qHTS for Inhibitors of phosphatidylinositol 5-phosphate 4-kinase (PI5P4K). PI5P4Kalpha enzyme, ADP-Glo luminescence, 60 min; hits give low values. Phosphatidylinositol 5-phosphate 4-kinase type-2 alpha (Homo sapiens), P48426. max response, %. actives 1.2% (n = 330,000); active means max response of -50% or lower; inconclusive means between -30% and -50%; inactive means -30% or higher; further: value at the top dose of about 77 µM
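PI5P4Kalpha ADP-Glo assay; 5 microM ATP final; 60 min RT reaction; HEPES pH 7.4/EGTA/CHAPS, 5% DMSO; controls lacking substrate or enzyme; luminescent end-point.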
HP1b binding inh = HTS for Inhibitors of HP1-beta Chromodomain Interactions with Methylated Histone Tails; Chromobox protein homolog 1 (Homo sapiens), P83916; AID 540317, 2011; AlphaScreen HP1-beta / biotin-H3K9me3 peptide binding; actives 0.56% (n = 390,000); Potency, µM (series often up to 114 µM), most hits filed as inhibitors; further: nearly all actives have a fitted effect of over 70% in size
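Compound inhibition of the preformed complex between 50 nM HP1-beta and 50 nM biotinylated H3K9me3 peptide was read by AlphaScreen. Buffer was PBS pH 7.4 with 0.01% Tween-20. Incubations ran 30 min at room temperature, with 10 ug/mL donor/acceptor beads.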
G9a block = qHTS Assay for Inhibitors of Histone Lysine Methyltransferase G9a | G9a H3K9 monomethylation, AlphaScreen, 2 h | Potency, µM (top dose mostly 102 µM), usual class: inhibitors | actives 8.8% (n = 350,000); further: nearly all actives have a fitted effect of over 75% in size
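Step 1: enzyme (final 20 nM) with compound, 15 min RT. Step 2: substrate peptide 500 nM and SAM 20 uM, 2 h RT. Step 3: anti-H3K9me1 antibody and AlphaScreen beads, 10 min, then plate read.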
JMJD2A Tudor = qHTS Assay for Inhibitors of JMJD2A-Tudor Domain | Lysine-specific demethylase 4A (Homo sapiens), O75164 | AlphaScreen JMJD2A-Tudor / H3K4me3 peptide binding | Potency, µM (doses to about 114 µM), hits mostly inhibitors | actives 4.4% (n = 390,000); further: nearly all actives have a fitted effect of over 50% in size
BAZ2B inh = qHTS Assay for Inhibitors of BAZ2B. Potency, µM (doses to about 114 µM), hits mostly inhibitors. Bromodomain adjacent to zinc finger domain protein 2B (Homo sapiens), Q9UIF8. AlphaScreen BAZ2B-H3K14Ac peptide displacement. actives 4.4% (n = 360,000); further: nearly all actives have a fitted effect of over 60% in size
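AlphaScreen displacement of biotin-H3(5-23)K14Ac peptide (50 nM final) from BAZ2B (50 nM final) in PBS pH 7.4, 0.01% Tween-20; complex preformed 30 min RT, then compounds (top 110 uM) 30 min RT, beads 20 min dark.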
L3MBTL1 inh = qHTS Assay for the Inhibitors of L3MBTL1; Lethal(3)malignant brain tumor-like protein 1 (Homo sapiens), Q9Y468; AlphaScreen L3MBTL1–H3K9me1 peptide binding; Potency, µM (highest dose often 57.1 µM), hits mostly inhibitors; actives 0.66% (n = 230,000); AID 485360, 2010; further: nearly all actives have a fitted effect of over 60% in size
Target sequence (Q9Y468 whole entry, looked up): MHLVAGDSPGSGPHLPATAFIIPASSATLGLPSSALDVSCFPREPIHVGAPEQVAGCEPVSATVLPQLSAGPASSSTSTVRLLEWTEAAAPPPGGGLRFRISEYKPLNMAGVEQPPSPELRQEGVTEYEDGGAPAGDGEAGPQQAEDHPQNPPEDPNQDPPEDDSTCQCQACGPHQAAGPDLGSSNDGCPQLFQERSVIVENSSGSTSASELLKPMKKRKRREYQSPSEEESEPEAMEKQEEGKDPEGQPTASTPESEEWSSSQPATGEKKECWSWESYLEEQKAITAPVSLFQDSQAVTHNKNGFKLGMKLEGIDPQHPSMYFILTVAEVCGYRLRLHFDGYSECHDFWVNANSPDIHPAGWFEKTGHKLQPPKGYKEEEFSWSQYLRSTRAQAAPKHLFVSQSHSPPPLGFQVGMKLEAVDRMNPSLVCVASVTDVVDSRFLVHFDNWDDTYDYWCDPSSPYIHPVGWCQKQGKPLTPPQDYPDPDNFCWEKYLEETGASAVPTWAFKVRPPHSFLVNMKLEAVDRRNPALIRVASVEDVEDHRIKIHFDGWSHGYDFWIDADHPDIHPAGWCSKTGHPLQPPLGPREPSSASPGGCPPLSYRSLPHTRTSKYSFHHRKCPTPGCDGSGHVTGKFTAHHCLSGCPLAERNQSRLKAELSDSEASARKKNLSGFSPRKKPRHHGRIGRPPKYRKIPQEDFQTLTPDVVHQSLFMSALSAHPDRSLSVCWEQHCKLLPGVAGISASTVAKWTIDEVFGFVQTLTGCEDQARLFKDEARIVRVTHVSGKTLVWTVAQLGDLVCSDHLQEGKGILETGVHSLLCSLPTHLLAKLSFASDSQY
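AlphaScreen proximity signal between nickel-chelate acceptor and streptavidin donor beads (final 10 ug/mL) reports binding of 50 nM L3MBTL1 to 75 nM biotin-H3 K9me1 peptide; complex incubated with compounds 30 min at room temperature; cefsulodin titration as control.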
A number is an active result; i = inactive; ? = inconclusive; nt = not tested or not shown; [ ] = another dose, or the depositor's remark. Unless noted, the call rests on the fitted dose curve; in most records, active means well fitted inhibition curve with a large enough effect; inconclusive means small, poorly fitted or top-dose-only effect; inactive means no such curve, though single readings can be large or run the other way.

SMILES	PI5P4Ka inh	HP1b binding inh	G9a block	JMJD2A Tudor	BAZ2B inh	L3MBTL1 inh
CCn1c(N)c(C(=O)N2CCOCC2)sc1=S	i	?	10µM	i	i	i
COc1ccc(-c2ccccc2)cc1NCc1ccc(OC)c(OC)c1	i	?	10µM	40µM	40µM	?
CCC(C)NC(=O)c1sc2nc(C)c(C(=O)Nc3ccc(C)cc3C)c(-c3ccc(NC(C)=O)cc3)c2c1N (stereo not drawn)	nt	i	i	i	i	nt
Cc1ccc(NC(=O)CN2C(=O)C3(SCC(=O)N3c3cccc(Cl)c3)c3ccccc32)cc1C (stereo not drawn)	nt	i	i	i	i	nt
COc1ccc(/C=N/NS(=O)(=O)c2ccc(C)cc2)cc1OC(=O)c1ccccc1	i	i	i	i	79.4µM	nt
COc1ccc(C2c3c(oc4ccccc4c3=O)C(=O)N2CCCN2CCOCC2)cc1 (stereo not drawn)	i	i	nt	i	nt	nt
Cc1sc(N/N=C/c2cccs2)nc1-c1ccccc1	i	?	45µM	25µM	i	i
O=C/C=C/c1c(-c2ccccc2)cc2oc3ccccc3cc1-2	?	6.3µM	8.9µM	6.3µM	3.5µM	nt
CC(C)S(=O)(=O)c1cnc(-c2ccccn2)nc1N	i	i	i	50µM	56µM	i
CCOc1ccc(Nc2nc(C)c(NC(=O)c3cccc(F)c3)c(Nc3ccc(OCC)cc3)n2)cc1	nt	i	20µM	?	i	nt
Cc1ccc(OCc2nc3ccccc3n2Cc2ccccc2Cl)cc1	nt	i	i	i	i	nt
Cc1ccc(NCc2nnc(SCC(=O)Nc3cccc(O)c3)n2CC2CCCO2)c(C)c1 (stereo not drawn)	i	i	56µM	?	?	i
COc1ccc(C(=O)NCc2ccc3[nH]c(C)cc3c2)cc1OC	i	i	35µM	i	?	i
CC1CCN(CCCOc2ccc(Cl)cc2Br)CC1	i	?	20µM	20µM	?	i
Cc1cc(OCC[N+]2(C)CCCCC2)nc2ccccc12	i	i	?	39.8µM	i	nt
CCc1nnc(NS(=O)(=O)c2ccc(NC(=O)Nc3ccc(OC)cc3)cc2)s1	i	i	nt	i	i	i
COc1cccc(Cn2c(=O)c(-c3cccc(F)c3)nc3cncnc32)c1	nt	nt	i[12.7 µM]	nt	nt	nt
Cc1cc2oc3c(c(=O)c2cc1C)C1(C(=O)N(C)c2ccccc21)N(CCO)C3=O (stereo not drawn)	nt	i	i	i	i	nt
CCS(=O)(=O)N1CCc2cc(C(=O)NCc3ccc(Cl)cc3)ccc21	nt	i	i	i	i	nt
CC1Cc2c([nH]c3ccccc23)C2c3ccccc3CN12 (stereo not drawn)	i	i	25µM	?	i	nt
COC(=O)/C(=C\c1ccc([N+](=O)[O-])o1)NC(=O)c1ccccc1	i	i	i	i	i	nt
CCC(=O)N1c2ccccc2CC1C(=O)NCCc1ccc(SC)cc1 (stereo not drawn)	nt	i	i[12.7 µM]	i	i	nt
O=C(NNC(=O)c1cccnc1SCc1cccc([N+](=O)[O-])c1)c1ccc(F)cc1	i	i	?	i	i	i
Cc1ccc(S(=O)(=O)N2CCN(C(=O)CCn3nc(C)c(C)c3C)CC2)cc1C	i	i	i	i	i	nt
CC(=O)/C(=N\Nc1ccc(C)cc1)N1CCOCC1	i	i	28µM	i	i	i
CCCN1CCN(C(=S)Nc2ccc(S(N)(=O)=O)cc2)CC1	i	i	?	i	i	nt
Nn1c(SCC(=O)Nc2ccc3c(c2)OCO3)nnc1-c1ccc(Cl)cc1	nt	i	i	i	i	i
O=C(O)c1ccc(-c2ncc[nH]2)cc1	i	i	i	20µM	i	i
